For some assays here: Potency and affinity values are given separately. Active and inactive are the calls of the source.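 Rule for the calls, unless noted: active = primary screen hit whose fluorescence ratio, in both repeats, exceeds the weak agonist control mean by 3 SD; inactive = the rest.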
Columns and labels:
[1] = test system: TRPC4 beta (transient receptor potential cation channel C4), mouse; assay: activators of mouse TRPC4 channel, confirmation, cell-based, Fluo4 calcium, HEK293 TRPC4beta/mu-opioid, duplicates, 10 µM (AID 2426;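 active = fluorescence ratio normalized to control raised more than 50% in primary screen plus both repeat runs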;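 for activation: percent rise of integrated ratio over buffer wells lacking compound which define 0%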); conditions: Fluo4 calcium fluorescence, at 10 µM; active compounds read high
[2] = test system: transient receptor potential cation channel C4 beta (TRPC4), mouse; assay: activators of mouse TRPC4 channel, confirmation, cell-based, second round, Fluo4, HEK293 TRPC4beta/mu-opioid, 1 µM (AID 2461;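 active = primary screen active and over 50% activation in each of two duplicate runs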); conditions: Fluo4 calcium fluorescence, at 1 µM; active compounds read high
[3] = test system: TRPC4 (transient receptor potential cation channel C4 beta), mouse; assay: positive allosteric modulators of mouse TRPC4, confirmation, cell-based, second round, Fluo-4, HEK293 TRPC4beta/mu-opioid, 1 µM (AID 2554); conditions: DAMGO EC20, Fluo-4 calcium flux, at 1 µM; active compounds read high
[4] = test system: TRPC4 beta (transient receptor potential cation channel C4), mouse; assay: positive allosteric modulators of mouse TRPC4, confirmation, cell-based, Fluo-4, HEK293 TRPC4beta/mu-opioid (AID 2555;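 active = primary screen hit whose calcium fluorescence ratio, in both repeats, exceeds the weak agonist control mean by 3 SD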); conditions: DAMGO EC20, Fluo-4 calcium flux, at 10 µM; active compounds read high
[5] = molecular target: Short transient receptor potential channel 4 (Mus musculus) (UniProt Q9QUQ5); assay: inhibitors of mouse TRPC4 channel, confirmation, cell-based, Fluo4, HEK293 TRPC4beta/mu-opioid (AID 2636;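 active = calcium signal cut by more than 3 SD below the full-agonist control yet still positive, in both repeats and the earlier primary screen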); conditions: DAMGO, Fluo4 calcium flux, at 10 µM; active compounds read high
[6] = molecular target: Short transient receptor potential channel 4 (Mus musculus) (UniProt Q9QUQ5); assay: inhibitors of mouse TRPC4 channel, confirmation, cell-based, second round, Fluo4, HEK293 TRPC4beta/mu-opioid, 1 µM (AID 2637;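 active = calcium signal ratio cut to more than 3 SD under the fully stimulated control mean yet still positive, in both repeats and the primary screen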); conditions: Fluo4 calcium flux, DAMGO, at 1 µM; active compounds read high
[7] = molecular target: Short transient receptor potential channel 4 (Mus musculus) (UniProt Q9QUQ5); assay: mouse TRPC4 channel activators, dose response, cell-based, HEK293 TRPC4/mu-opioid, Fluo-4 calcium (AID 434937;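 active = primary screen activator hit with a dose response curve and TRPC4 channel activation at any tested dose; inactive = no activation, no dose response, or not a primary hit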)
[8] = molecular target: Short transient receptor potential channel 4 (Mus musculus) (UniProt Q9QUQ5); assay: TRPC4 positive allosteric modulators, dose response, cell-based, HEK293 TRPC4/mu-opioid, Fluo-4 calcium, EC20 DAMGO (AID 434941;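 active = earlier screen potentiator hit that boosts the TRPC4 ion channel at some dose, with a dose response; inactive = no potentiation, no dose response, or not a prior hit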;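 note: calcium entry triggered by an EC20 dose of DAMGO at the co-expressed mu-opioid receptor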)
[9] = molecular target: Short transient receptor potential channel 4 (Mus musculus) (UniProt Q9QUQ5); assay: mouse TRPC4 channel inhibitors, dose response, cell-based, HEK293 TRPC4/mu-opioid, Fluo-4 calcium (AID 434942;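 active = primary screen inhibitor hit that blocks the TRPC4 channel at some tested dose, yielding a dose curve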)
[10] = molecular target: Short transient receptor potential channel 6 (Mus musculus) (UniProt Q61143); assay: inhibition of mouse TRPC6 channel, confirmation, selectivity assay for TRPC4 inhibitor project, cell-based, HEK293, membrane potential dye, duplicate (AID 434948;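 active = active in primary screen and both duplicates, each dropping signal beyond three positive-control SD with fluorescence still positive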); conditions: HEK293 TRPC6, membrane potential dye fluorescence, at 10 µM, stimulated with maximal-effect acetylcholine; active compounds read high
[11] = molecular target: Short transient receptor potential channel 6 (Mus musculus) (UniProt Q61143); assay: activation of mouse TRPC6 channel, confirmation, selectivity assay for TRPC4 activator project, cell-based, HEK293, membrane potential dye, duplicate (AID 434950;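 active = membrane potential signal rise above negative control mean plus 3 SD in both duplicates, also active in the earlier TRPC4 screen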); conditions: HEK293 TRPC6, membrane potential fluorescence, at 10 µM; active compounds read high
[12] = molecular target: Short transient receptor potential channel 6 (Mus musculus) (UniProt Q61143); assay: TRPC6 potentiation by TRPC4 potentiator hits, confirmation, selectivity assay for TRPC4 potentiator project, HEK293 cells, membrane potential dye, duplicate (AID 434952;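 active = compound raising the membrane signal above positive-control mean plus 3 SD in both repeats, and a primary screen hit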); conditions: HEK293 TRPC6, membrane potential dye fluorescence, at 10 µM, maximal acetylcholine added after compound; active compounds read high
[13] = molecular target: Short transient receptor potential channel 4 (Mus musculus) (UniProt Q9QUQ5); assay: calcium flux activators in TRPC4/5HT1a cells, counter-screen for TRPC4 activator project, cell-based, second counter screen, HEK293 TRPC4/5HT1a, Fluo-4 (AID 434977;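 active = calcium signal rise above buffer-control mean plus 5 SD in both duplicates, and also a hit in the primary screen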); conditions: Fluo-4 calcium flux, at 10 µM; active compounds read high
[14] = calcium flux inhibitors in TRPC4/5HT1a cells, confirmation, counter-screen for TRPC4 inhibitor project, cell-based, second counter screen, HEK293 TRPC4/5HT1a, Fluo-4 (AID 434978;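 active = primary screen active whose calcium signal fell more than 3 SD beyond the full-serotonin control mean in both duplicate plates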;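 note: serotonin given first at submaximal then at maximal dose after compound preincubation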); conditions: Fluo-4 calcium flux, at 10 µM, serotonin added to trigger calcium flux; active compounds read high
[15] = test system: TRPC4 (mouse), co-expressed with 5HT1a in HEK293; assay: calcium flux potentiators in TRPC4/5HT1a cells, confirmation, counter-screen for TRPC4 potentiator project, cell-based, second counter screen, HEK293 TRPC4/5HT1a, Fluo-4 (AID 434979;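 active = signal rise over 3 SD above mean of control wells given weak agonist, in both repeats and first screen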); conditions: Fluo-4 calcium flux, at 10 µM, serotonin added at its EC20 dose; active compounds read high
[16] = calcium flux activation in mu-opioid HEK293 cells, confirmation, counter-screen for TRPC4 activator project, cell-based, HEK293 mu-opioid receptor line (AID 449723;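 active = hit in primary screen, with calcium signal over 5 SD above buffer well mean in both duplicates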;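 note: counter screen cells carry the mu-opioid receptor alone and lack TRPC4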); conditions: Fluo-4 calcium fluorescence, at 10 µM; active compounds read high
[17] = calcium flux enhancement in mu-opioid HEK293 cells, confirmation, counter-screen for TRPC4 allosteric potentiator project, cell-based, HEK293 mu-opioid receptor line (AID 449724;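 active = calcium signal rise more than 3 SD above the low-dose agonist control mean, in both duplicate plates and the primary screen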); conditions: Fluo-4 calcium flux, at 10 µM, compound added before EC20 DAMGO stimulus; active compounds read high

Short transient receptor potential channel 6 (Mus musculus), sequence (Q61143 whole entry, looked up): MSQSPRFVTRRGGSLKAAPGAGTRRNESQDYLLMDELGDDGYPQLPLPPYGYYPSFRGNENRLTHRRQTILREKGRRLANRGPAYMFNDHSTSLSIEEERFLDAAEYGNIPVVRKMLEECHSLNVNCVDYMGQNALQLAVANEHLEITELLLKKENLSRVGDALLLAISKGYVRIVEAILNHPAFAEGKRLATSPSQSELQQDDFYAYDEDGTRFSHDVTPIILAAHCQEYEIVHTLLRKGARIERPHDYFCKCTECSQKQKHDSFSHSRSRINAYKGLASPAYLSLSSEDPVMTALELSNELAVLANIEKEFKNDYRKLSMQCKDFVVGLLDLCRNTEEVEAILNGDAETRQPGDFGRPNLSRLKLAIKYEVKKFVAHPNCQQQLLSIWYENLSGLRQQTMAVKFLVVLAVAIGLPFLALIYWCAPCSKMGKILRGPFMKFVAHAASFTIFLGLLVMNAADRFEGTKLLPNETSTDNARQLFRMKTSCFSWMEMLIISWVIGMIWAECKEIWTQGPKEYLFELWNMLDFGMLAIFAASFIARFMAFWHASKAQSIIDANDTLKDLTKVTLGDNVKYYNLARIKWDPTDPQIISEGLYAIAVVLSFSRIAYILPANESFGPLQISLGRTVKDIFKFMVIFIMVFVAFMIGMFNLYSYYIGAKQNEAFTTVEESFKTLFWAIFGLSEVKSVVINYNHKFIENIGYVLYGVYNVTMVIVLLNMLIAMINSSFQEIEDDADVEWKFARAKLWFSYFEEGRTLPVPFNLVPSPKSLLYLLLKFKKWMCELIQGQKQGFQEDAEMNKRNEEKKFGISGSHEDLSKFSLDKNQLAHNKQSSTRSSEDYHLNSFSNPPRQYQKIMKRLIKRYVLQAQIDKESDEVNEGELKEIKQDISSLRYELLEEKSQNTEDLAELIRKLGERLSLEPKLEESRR
Short transient receptor potential channel 4 (Mus musculus), sequence (Q9QUQ5 whole entry, looked up): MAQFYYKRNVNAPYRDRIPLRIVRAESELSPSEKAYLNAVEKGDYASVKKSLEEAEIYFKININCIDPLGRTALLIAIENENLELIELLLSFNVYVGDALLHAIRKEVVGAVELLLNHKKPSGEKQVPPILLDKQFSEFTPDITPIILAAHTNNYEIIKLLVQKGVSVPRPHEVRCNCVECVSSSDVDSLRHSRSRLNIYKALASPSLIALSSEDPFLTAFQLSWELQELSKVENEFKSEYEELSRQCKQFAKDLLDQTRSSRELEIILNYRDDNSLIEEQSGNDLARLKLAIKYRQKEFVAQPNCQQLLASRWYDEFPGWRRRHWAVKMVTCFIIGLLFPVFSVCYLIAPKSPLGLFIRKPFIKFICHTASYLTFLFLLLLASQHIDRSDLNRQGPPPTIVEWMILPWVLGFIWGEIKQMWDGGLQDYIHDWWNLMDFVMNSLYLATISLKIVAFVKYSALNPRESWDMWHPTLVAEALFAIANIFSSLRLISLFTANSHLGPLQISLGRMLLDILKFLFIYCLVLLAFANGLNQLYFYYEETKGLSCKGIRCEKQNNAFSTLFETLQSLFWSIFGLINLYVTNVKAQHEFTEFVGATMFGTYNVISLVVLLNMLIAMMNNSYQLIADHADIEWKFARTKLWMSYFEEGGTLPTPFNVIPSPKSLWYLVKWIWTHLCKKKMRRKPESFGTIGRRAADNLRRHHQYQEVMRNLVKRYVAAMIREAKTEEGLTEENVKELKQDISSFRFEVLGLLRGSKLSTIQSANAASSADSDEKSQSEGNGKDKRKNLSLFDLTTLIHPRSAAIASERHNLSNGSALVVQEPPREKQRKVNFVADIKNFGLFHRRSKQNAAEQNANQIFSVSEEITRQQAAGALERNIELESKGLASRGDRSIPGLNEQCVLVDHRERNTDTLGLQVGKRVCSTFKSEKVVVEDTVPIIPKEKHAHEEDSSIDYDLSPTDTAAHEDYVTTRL

COc1ccccc1CNCc1cc(Br)ccc1OC
inactive: outcome [1] | outcome [2] | outcome [3] | outcome [4] | outcome [5] | outcome [6] | outcome [7] | outcome [8] | outcome [9] | outcome [10] | outcome [11] | outcome [12] | outcome [13] | outcome [14] | outcome [15] | outcome [16] | outcome [17]

OC(c1ccccc1)(c1ccccc1)C1CCN(C(=S)NC2CCCC2)CC1
inactive: outcome [1] | outcome [2] | outcome [3] | outcome [4] | outcome [5] | outcome [6] | outcome [7] | outcome [8] | outcome [9] | outcome [10] | outcome [11] | outcome [12] | outcome [13] | outcome [14] | outcome [15] | outcome [16] | outcome [17]

O=C(c1cc2cc(Br)cc(Br)c2oc1=O)N1CCCC1
inactive: outcome [1] | outcome [2] | outcome [3] | outcome [4] | outcome [5] | outcome [6] | outcome [7] | outcome [8] | outcome [9] | outcome [10] | outcome [11] | outcome [12] | outcome [13] | outcome [14] | outcome [16] | outcome [17]
active: potentiation [15] 15.8%

CCOc1ccc(-n2cnnn2)cc1S(=O)(=O)NCc1ccccc1
inactive: outcome [1] | outcome [2] | outcome [3] | outcome [4] | outcome [5] | outcome [6] | outcome [7] | outcome [8] | outcome [9] | outcome [10] | outcome [11] | outcome [12] | outcome [13] | outcome [14] | outcome [15] | outcome [16] | outcome [17]

Cc1cc(S(=O)(=O)NC2CCN(Cc3ccccc3)CC2)c(C)cc1Cl
active: potentiation [15] 23.1%
inactive: outcome [1] | outcome [2] | outcome [3] | outcome [4] | outcome [5] | outcome [6] | outcome [7] | outcome [8] | outcome [9] | outcome [10] | outcome [11] | outcome [12] | outcome [13] | outcome [14] | outcome [16] | outcome [17]

CC1CCCN(C2=C(NS(=O)(=O)c3ccc(Br)cc3)C(=O)c3ccccc3C2=O)C1 (configuration not stated)
inactive: outcome [1] | outcome [2] | outcome [3] | outcome [4] | outcome [5] | outcome [6] | outcome [7] | outcome [8] | outcome [9] | outcome [10] | outcome [11] | outcome [12] | outcome [13] | outcome [14] | outcome [15] | outcome [16] | outcome [17]

CCN(CC)CCSc1nnc2c3ccccc3n(Cc3ccccc3)c2n1
inactive: outcome [1] | outcome [2] | outcome [3] | outcome [4] | outcome [5] | outcome [6] | outcome [7] | outcome [8] | outcome [9] | outcome [10] | outcome [11] | outcome [12] | outcome [13] | outcome [14] | outcome [15] | outcome [16] | outcome [17]

CCN1CCN(c2c(Cl)cccc2NC(=O)c2cccs2)CC1
active: potentiation [3] 14% | potentiation [15] 20.9%
inactive: outcome [1] | outcome [2] | outcome [4] | outcome [5] | outcome [6] | outcome [7] | outcome [8] | outcome [9] | outcome [10] | outcome [11] | outcome [12] | outcome [13] | outcome [14] | outcome [16] | outcome [17]

CCN(CC)CC(=O)Nc1ccccc1SCC(=O)Nc1ccsc1C(=O)OC
inactive: outcome [1] | outcome [2] | outcome [3] | outcome [4] | outcome [5] | outcome [6] | outcome [7] | outcome [8] | outcome [9] | outcome [10] | outcome [11] | outcome [12] | outcome [13] | outcome [14] | outcome [15] | outcome [16] | outcome [17]

CC1CCN(CCc2nc3cc(NS(=O)(=O)c4ccc(F)cc4)ccc3n2C)CC1
active: potentiation [15] 7.72%
inactive: outcome [1] | outcome [2] | outcome [3] | outcome [4] | outcome [5] | outcome [6] | outcome [7] | outcome [8] | outcome [9] | outcome [10] | outcome [11] | outcome [12] | outcome [13] | outcome [14] | outcome [16] | outcome [17]

COc1ccc(OC)c(NC(=O)COC(=O)Cc2ccc(-c3ccccc3)cc2)c1
active: potentiation [15] 31.8%
inactive: outcome [1] | outcome [2] | outcome [3] | outcome [4] | outcome [5] | outcome [6] | outcome [7] | outcome [8] | outcome [9] | outcome [10] | outcome [11] | outcome [12] | outcome [13] | outcome [14] | outcome [16] | outcome [17]

COc1cccc(OCC(=O)NC2CCCCC2)c1
active: potentiation [4] 41% | potentiation [15] 26.3%
inactive: outcome [1] | outcome [2] | outcome [3] | outcome [5] | outcome [6] | outcome [7] | outcome [8] | outcome [9] | outcome [10] | outcome [11] | outcome [12] | outcome [13] | outcome [14] | outcome [16] | outcome [17]

CC(=O)Nc1cccc(C(=O)OC(C(=O)c2ccc(C)cc2)c2ccccc2)c1 (configuration not stated)
inactive: outcome [1] | outcome [2] | outcome [3] | outcome [4] | outcome [5] | outcome [6] | outcome [7] | outcome [8] | outcome [9] | outcome [10] | outcome [11] | outcome [12] | outcome [13] | outcome [14] | outcome [16] | outcome [17]
active: potentiation [15] 22.7%

CN(C)S(=O)(=O)c1ccc(Cl)c(C(=O)NC2CCN(Cc3ccccc3)C2)c1 (configuration not stated)
inactive: outcome [1] | outcome [2] | outcome [3] | outcome [4] | outcome [5] | outcome [6] | outcome [7] | outcome [8] | outcome [9] | outcome [10] | outcome [11] | outcome [12] | outcome [13] | outcome [14] | outcome [16] | outcome [17]
active: potentiation [15] 15.3%

CCN(CC)c1ccc(CNc2nc3ccccc3n2CCN2CCCCC2)cc1
active: activation [1] 109%
inactive: outcome [2] | outcome [3] | outcome [4] | outcome [5] | outcome [6] | outcome [7] | outcome [8] | outcome [9] | outcome [10] | outcome [11] | outcome [12] | outcome [13] | outcome [14] | outcome [15] | outcome [16] | outcome [17]

O=C(NN/C(=N/S(=O)(=O)c1ccc(Cl)cc1)c1ccccc1)c1cccc(Cl)c1
active: inhibition [5] 70%
inactive: outcome [1] | outcome [2] | outcome [3] | outcome [4] | outcome [6] | outcome [7] | outcome [8] | outcome [9] | outcome [10] | outcome [11] | outcome [12] | outcome [13] | outcome [14] | outcome [15] | outcome [16] | outcome [17]

From PubChem BioAssay
